In the library only some 7.8% were active in any assay of this set; here they are far more common.
PK Bst: alters activity of Bacillus stearothermophilus pyruvate kinase; Potency, µM; AID 361; 51,000 compounds, 1.2% hits; purified pyruvate kinase, luminescence ATP production; ribose 5-phosphate activator present at AC10; in the data active = potency below about 11 µM; inconclusive = mostly about 12 µM to 25 µM;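 the screen sought inhibitors and activators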;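 also: scaled between full activation by ribose 5 phosphate and full inhibition by luteolin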
Tau fil binding: binders of human tau filaments | recombinant tau filaments, thioflavin S fluorescence, 15 h; filaments grown with octadecylsulfate alongside compound | 71,000 compounds, 2% hits | Potency, µM (top dose mostly 57.1 µM), for inactives: at the top dose activity change, negative = inhibition | P10636;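 also: % is scaled to controls: 0 for no effect and ±100 for the full control effect; actives lower thioflavin S fluorescence by blocking filaments or displacing dye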
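Quantitative HTS: thioflavine S signal from ODS-induced tau filaments, excited at 450 nm, emission 510 nm. Conditions: 1 uM tau, 30 uM ODS, 15 h at 37 C, pH 7.4.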
HEK293 cAMP cs: parental HEK293 cAMP activation (counter-screen) | Potency, µM (series often up to 57.1 µM), without a hit: at the highest dose activation, hits mostly activators | AID 938 | parental HEK293 CNG cAMP sensor, membrane potential fluorescence | 73,000 compounds, 2.5% hits; also: % of control where 0% means no effect; nearly all actives have a fitted effect of over 55% in size
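Counterscreen for endogenous-receptor signalling: CNG-channel HEK 293 cells report cAMP rise by membrane depolarization. After 60 min dye equilibration with 100 uM RO 20-1724, compounds incubated 30 min before bottom-read fluorescence at 590 nm.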
FLuc inh: firefly luciferase inhibition; Potency, µM (titrated, usually from 57.1 µM), without a hit: top-dose activity change, negative = inhibition, most hits filed as inhibitors; purified firefly luciferase, luminescence, 8 min; P08659; 72,000 compounds, 2.2% hits; also: % is scaled to controls: 0 for no effect and ±100 for the full control effect; nearly all actives have a fitted effect of over 40% in size
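Compounds were tested as concentration series (qHTS) against purified P. pyralis luciferase with luciferin and 10 uM ATP in 50 mM imidazole pH 7.2, 50 mM KCl, 7 mM MgCl2, 0.01% Tween 20, 0.05% BSA. Luminescence was read after 8 min at ambient temperature.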
TSHR agonist: TSH receptor (human) agonism | Potency, µM (top dose mostly 57.1 µM), for inactives: top-dose activation, usual class: activators | HEK293-CNG-TSHR cells (CNG channel as cAMP sensor), membrane potential dye, cAMP | P16473 | 73,000 compounds, 0.48% hits; active = well fitted activation curve with a large enough effect in the main read-out, with a control signal flat, not every such curve was filed as active; inconclusive = small, poorly fitted or top-dose-only effect, or a change in a side signal; inactive = no such curve, though single readings can be large or run the other way; % of control where 0% means no effect;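 also: the control signal comes from parental cells without the receptor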
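HEK 293 cells stably expressing TSHR and a modified CNG channel, with CNG-only parental cells as counterscreen, were preloaded 60 min at room temperature with membrane potential dye containing 100 uM RO 20-1724. Compound exposure was 30 min, and depolarization was read as fluorescence at 590 nm.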
15-hLO inh: 15-hLO (ALOX15) enzyme inhibition | AID 887 | purified 15hLO-1, xylenol orange hydroperoxide absorbance | 74,000 compounds, 1.4% hits | P16050 | Potency, µM (series often up to 57.1 µM), inactives show at the top dose activity change, negative = inhibition, actives largely listed as inhibitors; also: % is scaled to controls: 0 for no effect and ±100 for the full control effect; nearly all actives have a fitted effect of over 55% in size
Target sequence (P16050 whole entry, looked up): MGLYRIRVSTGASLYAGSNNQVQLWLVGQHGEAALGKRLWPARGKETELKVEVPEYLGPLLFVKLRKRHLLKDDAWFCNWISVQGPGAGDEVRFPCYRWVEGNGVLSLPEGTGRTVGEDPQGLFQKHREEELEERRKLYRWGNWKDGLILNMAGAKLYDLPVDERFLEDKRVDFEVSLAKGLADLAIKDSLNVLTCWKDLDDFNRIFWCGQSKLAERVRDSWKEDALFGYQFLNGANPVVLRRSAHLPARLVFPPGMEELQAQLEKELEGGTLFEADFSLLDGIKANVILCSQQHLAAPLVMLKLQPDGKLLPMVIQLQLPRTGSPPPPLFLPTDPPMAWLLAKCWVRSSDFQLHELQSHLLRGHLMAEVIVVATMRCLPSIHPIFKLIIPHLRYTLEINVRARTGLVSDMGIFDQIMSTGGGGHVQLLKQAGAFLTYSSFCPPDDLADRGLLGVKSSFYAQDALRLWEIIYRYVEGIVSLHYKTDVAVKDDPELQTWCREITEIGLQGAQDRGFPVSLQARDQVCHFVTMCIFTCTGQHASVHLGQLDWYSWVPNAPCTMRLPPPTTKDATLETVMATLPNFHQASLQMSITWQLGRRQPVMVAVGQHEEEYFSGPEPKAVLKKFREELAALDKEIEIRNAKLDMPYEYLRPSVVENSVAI
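40 nM 15hLO-1 + cpd, 15 min RT; start w/ 50 uM AA (final), 6 min RT; stop/detect w/ 200 uM XO + 300 uM Fe(II) in 50 mM H2SO4, 30 min; A573/A405. Buffer 25 mM Hepes pH 7.5, 0.01% Triton X-100. No-enzyme wells as negative control.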
Active calls of the source: *; i = inactive; ? = inconclusive; . = no result given; ! = a repeat was not active; [ ] = dose if it differs, or a comment. Unless noted, calls follow the shape of the dose curve; as a rule, active = well fitted curve in the direction sought with a large enough effect; inconclusive = small, poorly fitted or top-dose-only effect, or another doubt; inactive = no such curve, though single readings can be large; an effect the other way counts as inactive or inconclusive. Potency is read from the fitted curve at half-maximal effect.

SMILES | PK Bst | Tau fil binding | HEK293 cAMP cs | FLuc inh | TSHR agonist | 15-hLO inh
CCn1c(N)c(C(=O)NC)sc1=S | >57 | -6% | 2% | -2% | 10%[11.4 µM] | 4µM*
CC(C)N[C@@H](C)Cc1ccc(I)cc1 | . | -7% | 1% | 1% | 7% | 3%
CC(=NCc1ccco1)c1c(O)n(C)c(=O)n(C)c1=O | >57 | 6% | 7% | 1% | 3% | 3%
O=C(O)c1cc[c]([Hg][S]c2ncnc3nc[nH]c23)cc1 | . | -10%[11.4 µM] | 22%[11.4 µM] | ? | -9%[11.4 µM] | 0.79µM*
Cc1cc[c]([Sb]2[O][C@H]([C@H](O)[C@H](O)C(=O)O)[C@@H](CO)[O]2)cc1 | . | 4%[11.4 µM] | 1%[11.4 µM] | 3%[11.4 µM] | 3%[11.4 µM] | 21%[11.4 µM]
CCCCn1c(C)c(C(=O)OCC)c2c(CN3CCOCC3)c(O)ccc21 | . | 33% | 6.3µM* | 2% | ? | -8%
C[N+]1(C)CCc2cc3c(cc2[C@@H]1[C@@H]1OC(=O)c2c1ccc1c2OCO1)OCO3 | . | -4% | 8% | -5% | -3% | 8%
Cc1cc(N2CCOCC2)nc2ccc(NC(=O)CCC(=O)N3CCC4(CC3)OCCO4)cc12 | . | -5% | 7% | 13µM* | 0% | 11%
Cn1c(O)c(C=NCc2ccco2)c(=O)n(C)c1=O | . | -5% | 16% | 4% | -7% | 32µM*
CN(C)c1ccc(N=O)cc1 | . | -1% | -27% | . | ? | -10%
CCOC(=O)c1c(C)n(COCCO)c2ccc(O)cc12 | >57 | -1% | -3% | -3% | -1% | 3%
C/C=C(\C)C(=O)O[C@@H]1C(C)=C2[C@H]([C@@H]1OC(=O)CCCCCCC)[C@@](C)(OC(C)=O)C[C@@H](OC(=O)CCC)[C@@]1(O)[C@H]2OC(=O)[C@]1(C)O | . | -18% | 13% | 0% | . | 20µM*
O=C(O)c1nn(Cc2ccc(Cl)cc2Cl)c2ccccc12 | . | ? | 40µM*! | 0% | ? | 7%[25.6 µM]
NCCCCN=C(N)N | . | 40µM*! | 15% | 1% | 12% | ?
CCn1cnc2c(Nc3cccc(Cl)c3)nc(N[C@@H]3CCCC[C@H]3N)nc21 | . | 20% | ? | 0% | ? | ?
Cc1noc(C)c1C(=O)N1CCC2(CCCN(CC(C)C)C2)CC1 | . | -4% | 16µM* | 2%[11.4 µM] | ? | 0%
O=c1cc(-c2ccc(O)c(O)c2)oc2cc(O)cc(O)c12 | . | ? | -2% | 1%[11.4 µM] | -4%[25.6 µM] | 2.5µM*
C[N+]1(C)[C@@H]2CC[C@H]1CC(OC(=O)c1c[nH]c3ccccc13)C2 (stereo partly specified) | . | -9% | ? | -4% | ? | 16µM*
CC(C)c1nccn1Cc1ccc(Cl)cc1Cl | . | 2%[11.4 µM] | 3.2µM* | 2%[11.4 µM] | ? | 1%[11.4 µM]
NC(=NCCC[C@@H](N)C(=O)O)N[N+](=O)[O-] | . | 1% | ? | -9% | ? | .
Cc1onc(-c2ccccc2Cl)c1C(=O)OCC(=O)c1ccc2c(c1)OCCO2 | . | 1% | ? | 16µM* | ? | 0%
C=CCN1C[C@H](C)N([C@@H](c2ccccc2)c2ccc(C(=O)N(CC)CC)cc2)C[C@H]1C | . | 11% | 0% | -1% | 1% | -15%[25.6 µM]
COC(=O)[C@H](N)CCCN=C(N)N[N+](=O)[O-] | . | -7% | 11% | 0% | 7% | 14%
Cc1cc2c(C(C)C)c(O)c(O)c(C=O)c2c(O)c1-c1c(C)cc2c(C(C)C)c(O)c(O)c(C=O)c2c1O | . | 1µM* | 2% | -6% | -11% | ?
Cc1[nH]nc2c1C1(CCC3(CC1)OCCO3)C(C#N)=C(N)O2 | >57 | 4% | 1% | 0% | 10µM* | 7%
SMILES | PK Bst | Tau fil binding | HEK293 cAMP cs | FLuc inh | TSHR agonist | 15-hLO inh
N#Cc1ccccc1Cn1cc(C(=O)C2CC2)c2ccccc21 | >57 | 22% | ? | 3% | ? | -18%
CCCCOC(=O)c1ccccc1C(=O)OCc1ccccc1 | . | 19% | 16µM* | . | ? | -5%
c1cc(N2CCCC3(CCNCC3)C2)ccn1 | . | 20% | 2.5µM* | 0%[11.4 µM] | ? | 27%
C=CCN1C[C@@H](C)N([C@H](c2ccc(C(=O)N(CC)CC)cc2)c2cccc(OC)c2)C[C@H]1C | . | 4% | 14% | -3% | 6% | 12%
NC(N)=Nc1ccc2[nH]c3c(c2c1)C[C@]1(O)[C@@H]2Cc4ccc(O)c5c4[C@]1(CCN2CC1CC1)[C@H]3O5 | . | 58% | 0.016µM* | 7% | ? | 1.3µM*
CN(CC1COc2ccccc2O1)c1nc(-c2cccnc2)nc2ccccc12 (stereo unspecified) | >57 | 58% | 25µM* | -3% | ? | -29%
N[C@H](Cn1cc(I)c(=O)[nH]c1=O)C(=O)O | . | -2% | 6% | 1% | 2% | .
CC(C)CC(N(C)C)C1(c2ccc(Cl)cc2)CCC1 (stereo unspecified) | . | . | 25µM* | . | ? | 20µM*!
Cn1cc(CCC(=O)N2CCC3(CC2)OCCO3)c2ccccc21 | >57 | -5% | -1% | 0% | -5% | -1%
CC(C)n1cc2c3c(cccc31)[C@@H]1C[C@H](C(=O)O[C@@H](C)[C@H](C)O)CN(C)[C@H]1C2 | . | 9% | 18% | -14% | 8% | 3%
CN(C)c1ccc(N=Nc2ccccc2)cc1 | . | 16µM* | -27% | . | ? | -2%
c1ccc(/N=C2\N=C(Nc3ccccn3)c3ccccc32)nc1 | . | -24% | 19% | 2% | 7.9µM* | 49%
O=C1C[C@H]2OCCC=C3CN4CC[C@@]56c7ccccc7N1[C@@H]5[C@H]2[C@H]3C[C@@H]46 | . | -28% | 28% | 2%[11.4 µM] | 2% | .
NC[C@H](O)c1cc(O)c(O)cc1F | . | -1% | -4% | 0% | -6% | -8%
CN1CCN(c2ccc([N+](=O)[O-])c3[nH]o[n+](=O)c23)CC1 | . | 94%[11.4 µM] | 0%[11.4 µM] | -10%[11.4 µM] | . | -8%[11.4 µM]
C=C[C@@H]1CN2CC[C@@H]1C[C@H]2[C@H](O)c1ccnc2ccccc12 | . | ? | 7% | 2%[11.4 µM] | -5% | .
CC(C)[C@@]1(NC(=O)[C@@H]2C[C@H]3c4cccc5[nH]cc(c45)C[C@@H]3N(C)C2)O[C@@]2(O)[C@H]3CCCN3C(=O)[C@@H](Cc3ccccc3)N2C1=O | . | 226% | -30% | 2%[11.4 µM] | -31% | .
Oc1cc(Cl)c(Cl)c(Cl)c1Cl | . | -2% | 40µM* | . | ? | -18%
CCCCNC(=O)n1c(NC(=O)OC)nc2ccccc21 | . | 8% | ? | . | ? | -5%
Oc1cc(Cl)c(Cl)c(Cl)c1 | . | -7% | -3% | . | 21% | -15%
CCNC(=O)C1OC(n2cnc3c(N)ncnc32)C(O)C1O (stereo unspecified) | . | . | 0.63µM* | . | ? | 16%

From PubChem
